The whole screen tested about 69,000 compounds, of which about 8,600 (12%) showed an effect of 50% or more. The entries come from a sample that favours strong results as a whole.

The test system of this assay is Plasmodium berghei. Description: Screen against P. berghei liver stage (PbLuc), transformed with Luciferase, at 10uM. Type of assay: functional, HepG2. To be noted: tested at 10 uM.
For the compound `Cc1ccc(NC2CCN(C(=O)c3cccnc3O)CC2)nn1`, the INHIBITION was 16.8%.

Turning to `Cc1nn(C)c(C)c1C(C)NC(=O)Nc1cccnc1N1CCCC1` (centres undefined), the INHIBITION is reported as 11.6%.

Take `Cc1nc([C@@H]2C[C@@H]3CCN(C(=O)Cc4cccs4)C[C@H]3O2)no1`: the INHIBITION is 11.6%.

In the case of `N#Cc1ccc(CCC(=O)N2CCCC(n3cncn3)C2)cc1` (centres undefined), the INHIBITION is given as 19.2%.

For `Fc1ccc(CCN2CCC(c3nnc(-c4cccnc4)o3)CC2)cc1`, the INHIBITION turned out to be 35.3%.

Consider `O=C(c1ccncc1)N1CC[C@@H]2[C@@H](CC1)OCCN2c1cccnc1`, for which the INHIBITION is on record as 12.1%.

Consider `CNC(=O)NC(C)c1nc(-c2ccc(Br)cc2)no1` (centres undefined), for which the INHIBITION was 47.8%.

Take `Cc1cccc(C(=O)N2CCCn3c(CN4CCCCC4)nnc3C2)c1`: the INHIBITION is listed as 25.2%.

On to `COCCN1CCC(CN(C)c2nc3c(s2)c(C)nn3C)C1` (centres undefined), for which the INHIBITION turned out to be 48.5%.

Take `COc1ccc(OCCc2sc(C3(O)CCCNCC3)nc2C)cc1` (centres undefined): the INHIBITION was 52.3%.

For `Cc1cc(CNC2(c3ccc(Cl)cc3)CC2)no1`, the INHIBITION is given as 16.8%.

As to `CN(C)CCCn1cnc2cc(NC(=O)c3n[nH]c4c3CCC4)ccc21`, the INHIBITION is 10.1%.

On to `Cc1cc(NC(=O)CCN2CCCC2Cn2cncn2)no1` (centres undefined), for which the INHIBITION came out at 56.3%.

For `O=S1(=O)CCN2C(=N1)Oc1ccc(S(=O)(=O)N3CCCC3)cc12`, the INHIBITION is given as 86.6%.

As to `CCCn1cc(CN2CCCC2c2cccc(-n3ccnc3)n2)cn1` (centres undefined), the INHIBITION was determined as 15.9%.

With `COc1cccc(-c2n[nH]cc2CNC2CCC(O)CC2)c1` (centres undefined), the INHIBITION is listed as 19.4%.

Turning to `Cn1cc(CN2CCCC(CCc3ccc(F)cc3)C2)cn1` (centres undefined), the INHIBITION was 59.2%.

Turning to `CC(=O)Nc1ccc(S(=O)(=O)N2CCOC(Cn3ccnc3)C2)cc1` (centres undefined), the INHIBITION worked out at -36.4%.

Take `O=C(CNC(=O)N1CCc2c([nH]c3ccc(Cl)cc23)C1)NC1CCCC1`: the INHIBITION worked out at -6.91%.

As for `Cc1cccc(CS(=O)(=O)c2nnc(N3CCOCC3)s2)c1`, the INHIBITION was 0%.

On to `COCCCNC(=O)CN(C)C(=O)c1ccc(-n2cccc2)cc1O`, for which the INHIBITION is 39.25%.

`Cc1ccc(S(=O)(=O)NC(=O)c2cccc3c2OCCO3)c(C)c1`: the INHIBITION is on record as 23.7%.

Regarding `CC(O)c1cn(CC2CCN(C(=O)CN(C)C(C)C)CC2)nn1` (centres undefined), the INHIBITION was found to be 8.51%.

As to `CCOc1cc(C)nc(N2CCN(Cc3nccn3CC)CC2)n1`, the INHIBITION is 50.8%.

In the case of `CN1CCCN(c2cnn(Cc3ccc(C(C)(C)C)cc3)c(=O)c2)CC1`, the INHIBITION is 15.7%.

Turning to `CCc1c(C)nc2ccccc2c1N1CCC(C(=O)NC)CC1`, the INHIBITION worked out at 52.2%.

Regarding `Cc1n[nH]c(C)c1CCCN(C)c1cc(N(C)C)ncn1`, the INHIBITION is on record as 8.51%.

In the case of `C[C@@H]1C[C@@H]2CCN(Cc3ccccn3)C[C@H]2O1`, the INHIBITION is on record as 55.5%.

As to `Cn1cc(CN2CCCC3(COCCN(c4cccnc4)C3)C2)cn1` (centres undefined), the INHIBITION was 32.2%.

As to `Cc1noc([C@@]23CCO[C@@H]2CCN(CC2CCOCC2)C3)n1`, the INHIBITION amounted to 17.3%.

As for `CC(C)CNC(=O)c1nc(COc2ccc3c(c2)OCO3)no1`, the INHIBITION was determined as 57.7%.

Turning to `CCOC(=O)c1cc(C(C)(O)CCC=C(C)C)on1` (centres undefined), the INHIBITION is listed as 37.8%.

As to `Cc1c[nH]nc1C1CCCN(c2cnccn2)C1` (centres undefined), the INHIBITION is reported as 4.73%.

Take `CCSc1ccc(C(=O)N2CCCCC2C(=O)NC(C)(C)C)cn1` (centres undefined): the INHIBITION amounted to 29.7%.

On to `CCN(CC)C(=O)CSc1sc2c(O)cc(=O)[nH]c2c1C(N)=O`, for which the INHIBITION is 4.07%.

As for `Fc1cccc(-c2c[nH]c(C3CCCN3)n2)c1` (centres undefined), the INHIBITION is listed as -4.62%.

As for `CCc1nc(C)c(CN2CCOC(Cc3cccc4ccccc34)C2)[nH]1` (centres undefined), the INHIBITION amounted to 18.6%.

In the case of `CCN1C[C@@H]2C[C@H](C(=O)NCc3cccnc3)[C@H](C1)O2`, the INHIBITION is on record as 50%.

For the compound `Cc1cccc(COCC2c3nnn(C)c3CCN2Cc2ccoc2)n1` (centres undefined), the INHIBITION was found to be -5.08%.

As for `NC(=O)C1CCN(C(=O)c2cc(-n3cnnn3)ccc2Cl)CC1`, the INHIBITION came to 28.4%.

For the compound `CC(C)[C@@H]1CN(C(=O)CCn2ccccc2=O)C[C@H]1NS(C)(=O)=O`, the INHIBITION was found to be 8.53%.

In the case of `COc1ccc(CCNC(=O)N2CCN(C)[C@@H]3CS(=O)(=O)C[C@@H]32)cc1`, the INHIBITION is 31.9%.

As to `O=C(O)c1ccccc1C1CCN(C2CCN(c3ccccc3)CC2)C1` (centres undefined), the INHIBITION came out at 35.1%.

In the case of `O=C(NCc1ccccc1)c1nc2c(o1)CN(C(=O)c1cccnc1)C2`, the INHIBITION worked out at 53.2%.

For `Cc1c(CCC(=O)Nc2ccc(Br)cn2)cnn1C`, the INHIBITION is reported as 15.2%.

In the case of `O=C(O)c1cc(S(=O)(=O)Nc2cnn(C3CCOCC3)c2)ccc1F`, the INHIBITION is recorded as 29.3%.

In the case of `COc1ccc(CNC(C)c2cccc(Cl)c2)c(OC)c1OC` (centres undefined), the INHIBITION is 44.3%.

As to `CC(C)C(=O)NCc1cccc(N2CCCCC2=O)c1`, the INHIBITION is listed as 19.4%.

Turning to `CCN1CCN(C)C(=O)C12CCN(Cc1cccc(C)c1)CC2`, the INHIBITION is listed as 39.5%.

For the compound `CNC(=O)CC1CC2(CCN(Cc3nccs3)CC2)c2ccccc21` (centres undefined), the INHIBITION is recorded as -0.113%.

With `CNC(=O)NC(=O)CCSc1ccccc1C`, the INHIBITION was found to be 29.8%.

`Cc1cnn(C2CCCN(C(=O)c3ccc4c(c3)CCC4)C2)c1` (centres undefined): the INHIBITION stood at 40.2%.

On to `CCc1noc(C(C)N2CCN(c3ccc(C#N)cn3)CC2)n1` (centres undefined), for which the INHIBITION worked out at -25.3%.

As for `CCO[C@H]1CO[C@@]2(CCN(Cc3ccc4c(c3)OCO4)C2)C1`, the INHIBITION is given as -20.8%.
